Source: PubChem BioAssay
TRPM1 prom inh: reduces MITF-dependent TRPM1 promoter luciferase signal; SK-MEL-5 TRPM1 promoter luciferase, 24 h; inhibition, % at 12.5 µM; AID 488899; hit rate 0.83% among 330,000;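 active = mean inhibition across replicates of 60% or more, whatever share of single replicates reaches that level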
Shn3 inh set2: Schnurri-3 reporter inhibition in Clone20 osteoblasts | Clone20 osteoblast Shn3 3'UTR firefly luciferase, 24 h | inhibition, % at 12.5 µM | hit rate 0.52% among 360,000 | AID 588674;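 active = mean inhibition of at least 75% with every replicate also reaching 75%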
TWEAK-Fn14 inh: blocks TWEAK-Fn14 interaction in a reporter cell assay | TWEAK-stimulated Fn14 reporter cells, luciferase luminescence, 8 h | inhibition, % at 10 µM | hit rate 2% among 360,000; in the data active = inhibition above about 50%
EBV LMP1 NFkB: Epstein-Barr LMP1 NF-kappaB reporter inhibition | LMP1-induced NF-kappaB luciferase reporter cells, luminescence | hit rate 0.69% among 350,000 | inhibition, % at 12.5 µM; in the data active = inhibition above about 41%
TROY signal inh: TROY signaling inhibition; Q293 LMP1-TROYcd NF-kB luciferase reporter, 4 h; inhibition, % at 10 µM; hit rate 0.98% among 360,000;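 active = compounds whose plate-normalised and pattern-corrected inhibition of the luciferase reporter signal at the single screening dose is 50% or more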
HIF-2a block: blocks HIF-2a reporter activity. hit rate 0.72% among 360,000. inhibition, % at 18.8 µM. 786-0 RCC cells HIF-2a reporter, luciferase luminescence, overnight. AID 624352;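 active = inhibition of the luminescence signal of 40% or more relative to plate controls, in a single-dose primary screen at 18.75 µM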
Mdm2 MdmX conf: confirmation of inhibitors of human Mdm2/MdmX interaction, set 2; shares compounds with HIF-2a block; SaOS-2 split-luciferase Mdm2/MdmX complementation, luminescence; inhibition, % at 8 µM; hit rate 99% among 740; AID 504601;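 active = mean inhibition of the luminescence signal across two replicates at or above 26 percent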
Target sequence (O15151 whole entry, looked up): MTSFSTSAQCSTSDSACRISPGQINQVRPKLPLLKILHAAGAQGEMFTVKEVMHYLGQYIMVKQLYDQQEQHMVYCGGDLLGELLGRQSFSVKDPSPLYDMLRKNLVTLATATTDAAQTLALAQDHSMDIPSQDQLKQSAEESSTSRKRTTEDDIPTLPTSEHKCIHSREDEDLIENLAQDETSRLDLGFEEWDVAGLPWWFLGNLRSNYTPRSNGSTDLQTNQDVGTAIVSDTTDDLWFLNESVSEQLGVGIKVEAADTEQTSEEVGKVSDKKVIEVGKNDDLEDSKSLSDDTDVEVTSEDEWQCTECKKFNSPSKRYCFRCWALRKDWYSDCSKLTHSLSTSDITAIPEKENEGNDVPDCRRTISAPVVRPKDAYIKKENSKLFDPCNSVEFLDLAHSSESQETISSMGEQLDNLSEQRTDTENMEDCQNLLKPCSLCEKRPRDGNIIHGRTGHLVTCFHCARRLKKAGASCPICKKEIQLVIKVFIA
Target sequence (Q00987 whole entry, looked up): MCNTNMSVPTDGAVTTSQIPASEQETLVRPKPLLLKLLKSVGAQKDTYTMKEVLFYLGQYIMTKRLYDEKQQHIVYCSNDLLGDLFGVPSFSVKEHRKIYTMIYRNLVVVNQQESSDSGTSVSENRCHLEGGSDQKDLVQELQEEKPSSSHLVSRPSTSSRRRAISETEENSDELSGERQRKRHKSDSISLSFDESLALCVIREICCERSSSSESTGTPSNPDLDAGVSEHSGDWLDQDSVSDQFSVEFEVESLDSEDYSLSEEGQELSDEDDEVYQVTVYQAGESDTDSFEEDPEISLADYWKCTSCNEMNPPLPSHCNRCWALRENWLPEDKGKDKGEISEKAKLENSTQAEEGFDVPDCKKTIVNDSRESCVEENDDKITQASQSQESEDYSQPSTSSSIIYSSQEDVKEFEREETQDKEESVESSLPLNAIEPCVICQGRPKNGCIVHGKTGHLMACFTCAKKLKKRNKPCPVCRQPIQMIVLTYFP
HIF-2a inh conf: HIF-2a inhibition, single concentration confirmation. shares compounds with HIF-2a block. 786-0 RCC cells, HIF-2a luciferase reporter luminescence, overnight. inhibition, % at 18.8 µM. hit rate 56% among 1,800. AID 651580;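 active = mean inhibition across four replicates of at least 40 percent at the single tested concentration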
HIF-1a cs: counter-screen for HIF-2a inhibitors: HIF-1a inhibition in MiaPaCa-2 cells | inhibition, % at 18.8 µM | shares compounds with HIF-2a block | MiaPaCa-2 HIF-1a luciferase reporter, desferoxamine, overnight | hit rate 72% among 1,800 | AID 651589;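 active = mean inhibition of the reporter signal across four replicates at the single tested dose of 50% or more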
Large screens that a line does not name were inactive (follow-up assays come after a bar, where shown). Most compounds without a hit are left out; they make up all but 3.4% or so of the library.

CCOC(=O)c1cc(-c2csc(-c3ccc(C(C)(C)C)cc3)n2)on1	HIF-2a block 57 | HIF-2a inh conf 58 | HIF-1a cs inactive
Nc1ncnc2c1ncn2C1C=C(CO)C(O)C1O (stereo not drawn)	HIF-2a block 43 | HIF-2a inh conf inactive | HIF-1a cs 81
Cc1cnc(C(=O)OCC(=O)Nc2ccccc2-c2ccccc2)cn1	none
CCOc1ccc(NC(=O)c2ccccn2)cc1	TRPM1 prom inh 62, TWEAK-Fn14 inh 95, EBV LMP1 NFkB 65, TROY signal inh 72, HIF-2a block 56 | HIF-2a inh conf 70 | HIF-1a cs 71
COc1ccc(C[C@H](N)C(=O)N[C@H]2[C@@H](O)[C@H](n3cnc4c(N(C)C)ncnc43)O[C@@H]2CO)cc1	TRPM1 prom inh 109, TWEAK-Fn14 inh 93, HIF-2a block 95 | Mdm2 MdmX conf 103 | HIF-2a inh conf 95 | HIF-1a cs 105
CCc1ccc(-c2nc(CS(=O)CC(=O)NCc3ccco3)c(C)o2)cc1 (stereo not drawn)	TWEAK-Fn14 inh 76, HIF-2a block 70 | HIF-2a inh conf inactive | HIF-1a cs 69
Cc1ccsc1C(=O)N1CCC1(C)C(=O)NS(=O)(=O)c1cccc(F)c1 (stereo not drawn)	none (no result: TRPM1 prom inh, EBV LMP1 NFkB)
O=C(NOC(=O)c1ccccc1)c1ccccc1	none (no result: Shn3 inh set2)
COc1ccc(C2c3ccc4ccccc4c3Oc3ncn(CCCN(C)C)c(=N)c32)cc1 (stereo not drawn)	TRPM1 prom inh 101, HIF-2a block 93 | Mdm2 MdmX conf 102 | HIF-2a inh conf inactive | HIF-1a cs 105
Cc1c(C(=O)NCc2ccc3c(c2)OCCO3)sc(=O)n1Cc1ccc(S(=O)(=O)N(C)C)cc1	none (no result: TRPM1 prom inh, EBV LMP1 NFkB)
O=C(CNS(=O)(=O)c1ccc(Br)s1)NCc1ccccc1	none
CCn1c(C)nc2cc(C(=O)N/N=C/c3ccccc3)ccc21	none
CCn1c2ccccc2c2cc(NC(=O)CSc3nnc(-c4ccc(OC)cc4)n3N)ccc21	HIF-2a block 41 | HIF-2a inh conf inactive | HIF-1a cs inactive
COc1cccc(CNC(=S)Nc2ccc3c(c2)c(=O)n(C)n3C)c1	none (no result: TRPM1 prom inh, EBV LMP1 NFkB)
CC(NC(=O)CCc1nnc(-c2ccc(-c3ccccc3)cc2)o1)c1nccs1 (stereo not drawn)	HIF-2a block 40 | HIF-2a inh conf 51 | HIF-1a cs inactive
O=C(CN1C(=O)NC(c2ccccc2)(c2ccccc2)C1=O)NCc1ccco1	none
COc1cccc(-c2nc(-c3ccccc3)c3ccc(Cl)cc3n2)c1	none (no result: TRPM1 prom inh, Shn3 inh set2, EBV LMP1 NFkB)
O=C1N/C(=C/c2cccn2-c2ccccc2)C(=O)N1Cc1ccc(F)cc1	none
CC(C)NC(=O)C1(C)CN(S(C)(=O)=O)CC(=O)N1Cc1cccc(F)c1 (stereo not drawn)	none (no result: TRPM1 prom inh, Shn3 inh set2, TWEAK-Fn14 inh, EBV LMP1 NFkB, TROY signal inh)
O=C(COC(=O)C1=COCCO1)Nc1cccc(Oc2ccccc2)c1	none
N#CCC(=O)Nc1nc(-c2ccc3c(c2)OCCO3)cs1	none
CCc1nc2ccc(C(=O)Nc3ccc(C(=O)N(C)C)cc3)cn2c1N(C)CCCc1ccccc1	none (no result: TRPM1 prom inh, EBV LMP1 NFkB)
COc1ccc(/C=C2\C(=O)OCc3cc(OC)c(OC)cc32)cc1OC	none
COc1ccc(Cn2c(SCc3ccccc3C)nc3cc(OC)c(OC)cc3c2=N)cc1	TRPM1 prom inh 84, Shn3 inh set2 90, HIF-2a block 96 | HIF-2a inh conf inactive | HIF-1a cs 107
OCC1OC(n2ccc3c2ncn2ncnc32)C(O)C1O (stereo not drawn)	HIF-2a block 54 (no result: TRPM1 prom inh) | HIF-2a inh conf inactive | HIF-1a cs 54
Cc1c(C(=O)N/N=C/c2c(O)ccc3ccccc23)nnn1-c1nonc1N	none | Mdm2 MdmX conf 92
N#C/C(=C\c1ccccc1)C(=O)N(c1ccccn1)C1CCCCC1	HIF-2a block 45 | HIF-2a inh conf 46 | HIF-1a cs inactive
O=C(N/N=C/c1c(O)ccc2ccccc12)c1ccc(Br)o1	EBV LMP1 NFkB 61 | Mdm2 MdmX conf 90
Nc1ccn([C@@H]2O[C@H](CNC(=O)[C@H]3CCC(=O)N3)[C@@H](O)[C@H]2O)c(=O)n1	none (no result: TRPM1 prom inh)
NC(Cc1ccccc1)c1csc(NC(=O)c2cccc(OC(F)(F)F)c2)n1 (stereo not drawn)	HIF-2a block 65 (no result: TRPM1 prom inh, EBV LMP1 NFkB) | HIF-2a inh conf inactive | HIF-1a cs 106
COCc1cc(C)nc(SCC(=O)Nc2cccc(C)c2C)c1C#N	none
COc1ccc(NC(=O)Nc2cccc3c2O[C@@H](CN(C)S(=O)(=O)c2cn(C)cn2)[C@@H](C)CN([C@H](C)CO)C3=O)cc1	none
O=C(CC(O)(c1ccccc1)c1ccccc1)Nc1ccccn1	none
O=C(CN1C(=O)c2ccccc2S1(=O)=O)c1ccc2c(c1)OCCO2	TRPM1 prom inh 88, TWEAK-Fn14 inh 104, EBV LMP1 NFkB 81, TROY signal inh 83, HIF-2a block 90 (no result: Shn3 inh set2) | Mdm2 MdmX conf 100 | HIF-2a inh conf 98 | HIF-1a cs 104
Cc1cc(C)c2ccc(N)nc2c1O	TRPM1 prom inh 74, TWEAK-Fn14 inh 69 | Mdm2 MdmX conf 89
O=C1C=CC(=O)N1c1ccccc1N1C(=O)C=CC1=O	TRPM1 prom inh 94, Shn3 inh set2 94, HIF-2a block 77 | HIF-2a inh conf 56 | HIF-1a cs inactive
CCN(CC)C(=O)c1csc(COCCO)n1	none (no result: TRPM1 prom inh, EBV LMP1 NFkB)
COc1cc(S(=O)(=O)N2CCOCC2)ccc1NC(=O)COC(=O)c1ccc(Cl)nc1	none (no result: TRPM1 prom inh)
COc1ccccc1CNc1nc(NCc2ccc(NC(C)=O)cc2)c2sccc2n1	HIF-2a block 57 (no result: TRPM1 prom inh, EBV LMP1 NFkB) | HIF-2a inh conf inactive | HIF-1a cs 70
COc1ccc(C2C(=O)c3ccccc3C2=O)cc1	none
Cc1ccc(NS(=O)(=O)c2cc3c4c(cccc4c2)C(=O)NC3=O)cc1C	HIF-2a block 54 | HIF-2a inh conf inactive | HIF-1a cs 102
Cc1ccc(C(C)C)c(OCc2nn(CC(=O)c3ccc(Cl)cc3)c3[n+]2CCCCC3)c1	TRPM1 prom inh 67, HIF-2a block 49 | HIF-2a inh conf inactive | HIF-1a cs 106
COC(=O)C(=C/C(C)=C/c1cccnc1)C(=O)OC	TWEAK-Fn14 inh 65, HIF-2a block 43 | HIF-2a inh conf inactive | HIF-1a cs inactive
COc1ccc(-n2c(C)cc(/C=C3\SC(=S)NC3=O)c2C)cc1	none
C/C(=N\NC(=O)c1nnn(-c2nonc2N)c1-c1ccccc1)c1ccccc1O	none | Mdm2 MdmX conf 84
